# Screening data deposited in PubChem by National Center for Advancing Translational Sciences (NCATS).
# Shown are actives, neighbours in structure and some others; about 6.1% of the full set was active somewhere.
# D1 PAM: enhances dopamine response at the human D1 receptor. AID 504651. P21728. HEK293 TREx D1 cells, calcium flux, dopamine EC20 potentiation. 360,000 tested, 0.036% active. potentiation, % at 10 µM; in the data active means potentiation above about 30%; further: 0% is about no effect
# D1 antagonist: blocks dopamine activation of the human D1 receptor; P21728; HEK293 TREx D1 cells, calcium flux, dopamine EC80; active compounds read low; activity change, negative = inhibition, % at 10 µM; 360,000 tested, 3.2% active; AID 504652; in the data active means activity change below about -30%; further: on the % scale 0 is the no-effect control and ±100 the full control effect
#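 Kinetic fluorescence of a calcium dye serves as the read-out. D1-expressing Hek293 Trex cells, induced overnight at 30 C, are exposed to compound for 180 s before an EC80 dopamine addition, then read 180 s further.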
# DRD3 agonist: activates the human D3 dopamine receptor; P35462; D3R DiscoveRx beta-arrestin cells, luminescence, 90 min; max activation, %; 410,000 tested, 0.58% active; AID 652048; in the data active means max activation above about 30%; further: 0% is about no effect
#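 Cells at 1500/well, incubated overnight, then treated with pinned compounds (dopamine as control) for 90 min at 37 degrees C. DiscoveRx reagent added for 30 - 60 minutes at room temperature; luminescence read.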
# ERG-DNA inh: ERG Ets/DNA interaction inhibition; P11308; fluorescence polarization, His-ERG Ets domain / labelled DNA; Potency, µM (highest dose often 76.9 µM), for the others: at the top dose FP activity, negative = inhibition, usual class: inhibitors; 370,000 tested, 0.028% active; AID 624246; active means well fitted inhibition curve with a large enough effect in the polarisation, with a control signal flat; inconclusive means small, poorly fitted or top-dose-only effect, or effect the other way, or a change in a side signal; inactive means no such curve, though single readings can be large or run the other way; the % refers to the polarisation;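 further: polarization taken with two DNA probes labelled with fluorescein and Texas red; potency means the concentration at half of the fitted maximal effect; % of control where 0% means no effect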
# Target sequence (P11308 whole entry, looked up, the tested form may be a part): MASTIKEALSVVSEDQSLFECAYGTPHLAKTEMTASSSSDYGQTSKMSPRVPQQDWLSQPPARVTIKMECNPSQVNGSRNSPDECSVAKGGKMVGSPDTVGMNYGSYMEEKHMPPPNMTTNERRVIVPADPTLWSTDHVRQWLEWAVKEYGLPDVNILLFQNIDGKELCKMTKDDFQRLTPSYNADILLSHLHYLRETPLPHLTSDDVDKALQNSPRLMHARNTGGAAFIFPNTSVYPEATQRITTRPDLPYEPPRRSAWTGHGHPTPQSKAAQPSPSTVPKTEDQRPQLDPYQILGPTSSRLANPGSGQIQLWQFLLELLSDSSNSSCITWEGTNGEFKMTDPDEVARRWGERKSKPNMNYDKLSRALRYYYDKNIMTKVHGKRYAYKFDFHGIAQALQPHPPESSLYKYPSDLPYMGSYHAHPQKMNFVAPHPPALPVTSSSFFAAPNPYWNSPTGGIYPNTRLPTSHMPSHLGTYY
#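 His-tagged ERG Ets domain (1 uM in the protein solution; 300mM KCl, 50mM Tris-HCl, 1mM EDTA, 1mM DTT, pH 7.5) received compound, then a probe mix of 5 nM fluorescein-DNA and 100nM Texas-615-DNA. Fluorescence polarization was read for both dyes.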
# D3 antag: D3 dopamine receptor (human) antagonism; P35462; D3R cells, DiscoveRx beta-arrestin luminescence, antagonist mode; active compounds read low; max response, negative = inhibition, %; 360,000 tested, 2.5% active; in the data active means max response below about -50%; inconclusive means no clear call, values can overlap the other calls; further: on the % scale 0 is the no-effect control and ±100 the full control effect
#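 Cells expressing the human receptor were seeded at 1500 cells/well, incubated overnight at 37 degrees C in 5% CO2, then exposed to library compounds with dopamine controls for 90 minutes at 37 degrees C before luminescent detection.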
# D1 agonist: agonists of human D1 dopamine receptor; HEK293 T-REx D1 cells, calcium flux, agonist mode; activation, % at 2 µM; 360,000 tested, 1% active; in the data active means activation above about 30%; further: 0% is about no effect
#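 Tetracycline-induced HEK293 TREx D1 cells, force-coupled to calcium signalling, were dye-loaded with a no-wash calcium kit. Compound was pin-added after a 10 s baseline. Fluorescence was read kinetically at 1 cycle/s for 180 s, with calcium rises flagged as agonism.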
# The depositor's hits bear a star; u = inconclusive; x = not tested or not shown; ! = not confirmed by another sample; [ ] = dose if it differs, or a comment.
SMILES,D1 PAM,D1 antagonist,DRD3 agonist,ERG-DNA inh,D3 antag,D1 agonist
Cc1onc(C(=O)NCc2cccs2)c1[N+](=O)[O-],-10.4,-11.4,12.5,0.1%,13.5,-0.8
CC(C)c1ccc(-c2nnn(CCC#N)n2)cc1,-9.8,-12.2,-2.4,0.7%,0.7,0.6
O=C(NCCC(=O)N1CCN(c2ncccn2)CC1)c1ccccc1Cl,-0.7,-0.8,7.8,-14.4%,18.4,2.9
COc1ccc(-c2cnnc(N/N=C/c3ccc(O)c(OC)c3)n2)cc1,0.3,8.1,31.5*,-5.7%,13.1,0.6
Cc1oc(C(C)(C)C)cc1C(=O)Nc1ccc2c(c1)OCO2,-8.8,-32.3*,-6.2,0.4%,0.2,1.5
CCC(C(=O)Nc1cc(OC)cc(OC)c1)n1nc(-c2ccc(C)c(C)c2)ccc1=O (stereo not drawn),3.8,-3.6,-1.7,-0.6%,x,3.9
O=C(Nc1ccccc1Cl)c1c(F)c(F)c(F)c(F)c1F,x,x,-4.6,-20.9%,-61.9*,x
CC(C)CNC(=O)COC(=O)c1cc(S(=O)(=O)N(C)C)ccc1N1CCCC1,10.1,-1.8,-2.6,-10.9%,5.7,1.8
COc1ccc(C(=O)O)cc1S(=O)(=O)Nc1ccc(C)cc1,-10.3,-69.8*,-4.8,-8.3%,-15.5,3.4
CCOC(=O)N1CCN(C(=O)COC(=O)CSc2ccc([N+](=O)[O-])cc2)CC1,-4.2,-12.8,1.7,1.0%,-51.5*,4.3
CCN1CCN(c2ccc(NC(=O)c3ccccc3F)cc2Cl)CC1,-12.2,19.8,-3.8,1.6%,u,4.5
Cc1noc(C)c1NC(=O)N(C)C[C@H]1OCc2cn(nn2)CCCC(=O)N([C@@H](C)CO)C[C@@H]1C,x,x,-4.8,x,15.4,x
CCN(CC(=O)Nc1ccccc1C(F)(F)F)C(=O)CCOc1ccc(C)cc1,-6.2,-8.1,-7.1,2.5%,-9.9,9.0
O=C(CCN1CCN(C(c2ccccc2)c2ccccc2)CC1)N/N=C/c1ccc(O)cc1,-5.6,-72.1*,-13.4,-1.1%,u,2.4
C[C@H](CO)N1C[C@H](C)[C@@H](CN(C)Cc2ccc3c(c2)OCCN3C)OCc2cnnn2CCCC1=O,x,x,-5.3,x,-87.6*,x
N#Cc1ccc(C2=NC(C(F)(F)F)(C(F)(F)F)c3c(n(Cc4ccco4)c(=O)[nH]c3=O)N2)cc1,-3.0,-21.7,-8.5,3.0%,0.0,3.4
O/C(=C\c1nc2ccccc2[nH]1)c1cccs1,-3.9,-4.4,0.5,10.8%,2.8,-0.8
COc1ccc(OC)c(Nc2sc(C(=O)c3ccccc3)c(N)c2S(=O)(=O)c2ccccc2)c1,-0.8,-25.3,3.6,-2.3%,x,57.7*
CC(C)(C)n1nnnc1C(c1ccccc1)N1CCN(C(=O)c2ccco2)CC1 (stereo not drawn),x,x,55.8*,x,0.0,x
CCOC(=O)CSc1nnc2n(-c3ccccc3)c(=O)c3c4c(sc3n12)CC(C(C)(C)C)CC4 (stereo not drawn),0.7,-9.9,1.2,-4.9%,x,3.7
CCCc1cc(N2CCN(c3ccc(OC)cc3)CC2)n2cnnc2n1,-1.9,-33.5*,19.5,9.2%,x,4.7
CCCCN(C)C(=O)c1oc2ccc(S(=O)(=O)N3CCCCCC3)cc2c1C,-1.4,3.6,-5.9,5.9%,-75.1*,4.9
CCC(NC(C)C)C(O)c1ccc(O)c(O)c1 (stereo not drawn),5.2,-22.8,34.0*!,-7.6%,30.1,2.9
COc1ccc(-c2csc(N(CCCN(C)C)C(=O)c3ccccc3F)n2)cc1,-16.1,-17.1,-18.7,-6.5%,u,13.5
